# Activity calls are given as the source filed them. Calls come from the whole dose curve; as a rule, active = well fitted curve in the direction sought with a large enough effect; inconclusive = small, poorly fitted or top-dose-only effect, or effect the other way, or another doubt; inactive = no such curve, though single readings can be large or run the other way.
# Assay: Inducers of the Endoplasmic Reticulum Stress Response (ERSR) in human glioma: Validation (AID 504836); note: 0% is about no effect
# Settings: human glioma cells, ER stress response reporter; series mostly up to 38.3 µM; activation: at the top concentration
# Summary of the method: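 ERSR induction read as luciferase luminescence (Bright-Glo, 10 min at room temperature) in stably transfected human U87-MG glioma cells exposed to compounds for 16 h, using GRP78 as sensor.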
row,SMILES,activation
1,CNCCC=C1c2ccccc2CCc2ccccc21,-7.33% (inactive)
2,NC(Cc1ccc(Cl)cc1)C(=O)O (stereo not drawn),-3.39% (inactive)
3,CCO/C([O-])=N/c1c[n+](N2CCOCC2)no1,0.993% (inactive)
4,CC(=O)OC(C)C[N+](C)(C)C (stereo not drawn),-1.78% (inactive)
5,CCOC(=O)[C@H](CCc1ccccc1)N[C@@H](C)C(=O)N1[C@H](C(=O)O)C[C@H]2CCCC[C@@H]21,-0.187% (inactive)
6,Clc1cccc(Cl)c1NC1=NCCN1,-1.88% (inactive)
7,CCN(CC)CCNC(=O)c1cc(S(C)(=O)=O)ccc1OC,-1.39% (inactive)
8,COc1ccc2[nH]cc(CCNC(C)=O)c2c1,-3.55% (inactive)
9,NC1CCN(c2cccc(Cl)n2)CC1,-2.43% (inactive)
10,Nc1ccn([C@@H]2O[C@H](CO)[C@@H](O)C2O)c(=O)n1 (stereo partly drawn),-4.08% (inactive)
11,CN(C)C(=O)Oc1ccc[n+](C)c1,-4.55% (inactive)
12,NC(N)=NC(=O)Cc1c(Cl)cccc1Cl,-3.77% (inactive)
13,CC(CCc1ccc(O)cc1)NCCc1ccc(O)c(O)c1 (stereo not drawn),2.75% (inactive)
14,COc1cc(NS(C)(=O)=O)ccc1Nc1c2ccccc2nc2ccccc12,-3.07% (inactive)
15,CO[C@@]1(NC(=O)CSCC#N)C(=O)N2C(C(=O)O)=C(CSc3nnnn3C)CS[C@@H]21,-1.98% (inactive)
16,CC(C)(Oc1ccc(C2CC2(Cl)Cl)cc1)C(=O)O (stereo not drawn),-0.971% (inactive)
17,NC(=O)N1c2ccccc2C=Cc2ccccc21,-4.4% (inactive)
18,Clc1ccc2nsnc2c1NC1=NCCN1,-4.09% (inactive)
19,NCCCCCC(=O)O,-1.03% (inactive)
20,O=c1c(-c2ccc(O)cc2)coc2cc(O)cc(O)c12,-10.6% (inactive)
21,NCCS(=O)(=O)O,-1.34% (inactive)
22,Cc1scc2c1N(C(=O)CN1CCN(C)CC1)c1ccccc1NC2=O,-0.791% (inactive)
23,Nc1ncnc2c1ncn2[C@@H]1O[C@H](CO)[C@@H](O)[C@H]1O,-1.57% (inactive)
